Results reported in the supplement of paper PMC8728848.
The full list was thinned out, with the strongest signals kept by preference.

How the values were obtained:
Assay in all cases: glycan array binding signal (z-score within array); higher = stronger binding
Settings in all cases: glycan notation: IUPAC condensed, linker removed
Gal6S(b1-4)Glc = molecular target: Gal6S(b1-4)Glc
Procedure, shortened: (§1)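 Arrays were curated from the Consortium for Functional Glycomics database, 3228 in total, and kept only where the protein sequence was available. Binding is expressed as a within-array Z-score. This score was averaged across arrays of the same protein sequence at different concentrations or buffers and across linkers, and negative values can be read as non-binding.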

GlcNAc(b1-3)Gal(b1-4)Glc = molecular target: GlcNAc(b1-3)Gal(b1-4)Glc
Procedure, shortened: as §1

[1] = molecular target: GlcNAc(b1-3)Gal(b1-4)GlcNAc(b1-3)Gal(b1-4)GlcNAc(b1-2)[GlcNAc(b1-3)Gal(b1-4)GlcNAc(b1-3)Gal(b1-4)GlcNAc(b1-6)]Man(a1-6)[GlcNAc(b1-3)Gal(b1-4)GlcNAc(b1-3)Gal(b1-4)GlcNAc(b1-2)Man(a1-3)]Man(b1-4)GlcNAc(b1-4)[Fuc(a1-6)]GlcNAc
Procedure, shortened: as §1

[2] = molecular target: GlcNAc(b1-3)Gal(b1-4)GlcNAc(b1-3)Gal(b1-4)GlcNAc(b1-3)Gal(b1-4)GlcNAc(b1-2)[GlcNAc(b1-3)Gal(b1-4)GlcNAc(b1-3)Gal(b1-4)GlcNAc(b1-3)Gal(b1-4)GlcNAc(b1-6)]Man(a1-6)[GlcNAc(b1-3)Gal(b1-4)GlcNAc(b1-3)Gal(b1-4)GlcNAc(b1-3)Gal(b1-4)GlcNAc(b1-2)Man(a1-3)]Man(b1-4)GlcNAc(b1-4)[Fuc(a1-6)]GlcNAc
Procedure, shortened: as §1

[3] = molecular target: GlcNAc(b1-3)Gal(b1-4)GlcNAc(b1-3)Gal(b1-4)GlcNAc(b1-3)Gal(b1-4)GlcNAc(b1-3)Gal(b1-4)GlcNAc(b1-2)[GlcNAc(b1-3)Gal(b1-4)GlcNAc(b1-3)Gal(b1-4)GlcNAc(b1-3)Gal(b1-4)GlcNAc(b1-3)Gal(b1-4)GlcNAc(b1-6)]Man(a1-6)[GlcNAc(b1-3)Gal(b1-4)GlcNAc(b1-3)Gal(b1-4)GlcNAc(b1-3)Gal(b1-4)GlcNAc(b1-3)Gal(b1-4)GlcNAc(b1-2)Man(a1-3)]Man(b1-4)GlcNAc(b1-4)[Fuc(a1-6)]GlcNAc
Procedure, shortened: as §1

GlcNAc(b1-3)GalNAc = molecular target: GlcNAc(b1-3)GalNAc
Procedure, shortened: as §1

[4] = molecular target: GlcNAc(b1-3)[GlcNAc(b1-6)]Gal(b1-4)GlcNAc
Procedure, shortened: as §1

[5] = molecular target: Man(a1-2)Man(a1-3)[Man(a1-2)Man(a1-6)]Man
Procedure, shortened: as §1

[6] = molecular target: Man(a1-3)[Man(a1-6)]Man(b1-4)GlcNAc(b1-4)[Fuc(a1-6)]GlcNAc
Procedure, shortened: as §1

[7] = molecular target: Neu5Ac(a2-3)Gal(b1-3)GlcNAc(b1-2)Man(a1-3)[GlcNAc(b1-4)][Neu5Ac(a2-3)Gal(b1-3)GlcNAc(b1-2)Man(a1-6)]Man(b1-4)GlcNAc(b1-4)GlcNAc
Procedure, shortened: as §1

[8] = molecular target: Neu5Ac(a2-3)Gal(b1-4)GlcNAc
Procedure, shortened: as §1

[9] = molecular target: Neu5Ac(a2-3)Gal(b1-4)GlcNAc(b1-2)Man(a1-3)[Neu5Ac(a2-6)Gal(b1-4)GlcNAc(b1-2)Man(a1-6)]Man(b1-4)GlcNAc(b1-4)GlcNAc
Procedure, shortened: as §1

[10] = molecular target: Neu5Ac(a2-3)Gal(b1-4)GlcNAc(b1-2)[Neu5Ac(a2-3)Gal(b1-4)GlcNAc(b1-4)]Man(a1-3)[GlcNAc(b1-4)][Neu5Ac(a2-3)Gal(b1-4)GlcNAc(b1-2)[Neu5Ac(a2-3)Gal(b1-4)GlcNAc(b1-6)]Man(a1-6)]Man(b1-4)GlcNAc(b1-4)GlcNAc
Procedure, shortened: as §1

[11] = molecular target: Neu5Ac(a2-3)[GalNAc(b1-4)]Gal(b1-4)GlcNAc(b1-3)GalNAc
Procedure, shortened: as §1

[12] = molecular target: Neu5Ac(a2-6)Gal(b1-4)GlcNAc(b1-3)Gal(b1-4)GlcNAc(b1-2)Man(a1-3)[Neu5Ac(a2-6)Gal(b1-4)GlcNAc(b1-3)Gal(b1-4)GlcNAc(b1-2)Man(a1-6)]GalNAc
Procedure, shortened: as §1

[13] = molecular target: Neu5Ac(a2-6)Gal(b1-4)GlcNAc(b1-3)Gal(b1-4)GlcNAc(b1-3)Gal(b1-4)GlcNAc
Procedure, shortened: as §1

[14] = molecular target: Neu5Ac(a2-6)Gal(b1-4)GlcNAc(b1-3)Gal(b1-4)GlcNAc(b1-3)Gal(b1-4)GlcNAc(b1-2)Man(a1-3)[Neu5Ac(a2-6)Gal(b1-4)GlcNAc(b1-3)Gal(b1-4)GlcNAc(b1-3)Gal(b1-4)GlcNAc(b1-2)Man(a1-6)]GalNAc
Procedure, shortened: as §1

[15] = molecular target: Neu5Ac(a2-6)Gal(b1-4)GlcNAc(b1-3)Gal(b1-4)[Fuc(a1-3)]GlcNAc(b1-3)Gal(b1-4)[Fuc(a1-3)]GlcNAc
Procedure, shortened: as §1

[16] = molecular target: Neu5Ac(a2-6)Gal(b1-4)GlcNAc(b1-6)[Gal(b1-3)GlcNAc(b1-3)]Gal(b1-4)Glc
Procedure, shortened: as §1

[17] = molecular target: Neu5Ac(a2-6)GlcNAc(b1-4)GlcNAc(b1-4)GlcNAc
Procedure, shortened: as §1

[18] = molecular target: Neu5Ac(a2-8)Neu5Ac(a2-3)Gal(b1-3)GalNAc(b1-4)[Neu5Ac(a2-8)Neu5Ac(a2-3)]Gal(b1-4)Glc
Procedure, shortened: as §1

[19] = molecular target: Neu5Ac9Ac(a2-6)Gal(b1-4)GlcNAc
Procedure, shortened: as §1

B1: Epa8 (Candida glabrata) (protein)
chain: MGSSHHHHHHSSGLVPRGSHMASSRALSDYPLGCSPLLGTKLTPGLSMELYEYPLDNHGIGPHCWDPAYLNPEYPRTGFESHKLIGTAQNVMSLNFEHRTQDCHVEFSNLPASFNFPDQITLTNFTMLLYGYFKPKESGRYRFHMEADDLLLMNLGAGNAFDCCAHEATRNNLGDYIAYDIWAGTRKDVEVFLEKEVFYPLRLFFNNRDGRAALDFSYYLNGATEPGTDIPELLFSLPDGESCPAYI
Question: For B1, which “glycan array binding signal (z-score)” value (Gal6S(b1-4)Glc) is on record?
Answer: 0.199

Question: And the “glycan array binding signal (z-score)” value (GlcNAc(b1-3)Gal(b1-4)Glc)?
Answer: -0.331

Question: And the “glycan array binding signal (z-score)” value [1]?
Answer: 3.86

Question: And the “glycan array binding signal (z-score)” value [2]?
Answer: 3

Question: What about the “glycan array binding signal (z-score)” value [3] of the same binder?
Answer: 2.23

Question: What about the “glycan array binding signal (z-score)” value (GlcNAc(b1-3)GalNAc) of the same binder?
Answer: -0.661

Question: And the “glycan array binding signal (z-score)” value [4]?
Answer: 0.492

Question: What about the “glycan array binding signal (z-score)” value [5] of the same binder?
Answer: -0.246

Question: What about the “glycan array binding signal (z-score)” value [6] of the same binder?
Answer: 2.33

Question: What about the “glycan array binding signal (z-score)” value [7] of the same binder?
Answer: 1.49

Question: And the “glycan array binding signal (z-score)” value [8]?
Answer: -0.315

Question: And the “glycan array binding signal (z-score)” value [9]?
Answer: 0.195

Question: And the “glycan array binding signal (z-score)” value [10]?
Answer: -0.346

Question: And the “glycan array binding signal (z-score)” value [11]?
Answer: 0.105

Question: And the “glycan array binding signal (z-score)” value [12]?
Answer: 2.31

Question: And the “glycan array binding signal (z-score)” value [13]?
Answer: -0.084

Question: What about the “glycan array binding signal (z-score)” value [14] of the same binder?
Answer: 3.31

Question: And the “glycan array binding signal (z-score)” value [15]?
Answer: -0.491

Question: What about the “glycan array binding signal (z-score)” value [16] of the same binder?
Answer: -0.638

Question: What about the “glycan array binding signal (z-score)” value [17] of the same binder?
Answer: -0.271

Question: And the “glycan array binding signal (z-score)” value [18]?
Answer: 0.256

Question: What about the “glycan array binding signal (z-score)” value [19] of the same binder?
Answer: -0.4
